Experiment [1] has as its target Bile acid receptor (Homo sapiens) (UniProt Q96RI1). The experiment can be described thus: ATG_IR1_CIS: Attagene CIS-FACTORIAL HepG2 Assay for human Nuclear Receptor Subfamily 1 Group H Member 4 (NR1H4), IR1 submotif (AID 2282946). The settings on record: IR1 reporter transcription, actives raise or lower the signal. The method in brief: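 HepG2 cells transiently transfected with multiplexed cis-element reporter units read endogenous transcription factor activity. After 24 h compound exposure, reporter mRNA was quantified by RT-PCR, fluorescent labelling, HpaI digestion and capillary electrophoresis; bidirectional fitting versus DMSO baseline.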

The nature of experiment [2]: ATG_GRE_CIS: Attagene CIS-FACTORIAL HepG2 Assay for human Glucocorticoid Response Elements (GRE) (AID 2282947). The conditions noted are these: HepG2 GRE cis-reporter, Attagene multiplex mRNA; actives raise or lower the signal. The essentials:
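Multiplexed cis-reporter mRNA induction, HepG2, 24 h post-dose. RT-PCR, FAM-labelled, HpaI-digested amplicons by CE. Bidirectional fit vs DMSO.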

The nature of experiment [3]: ATG_ISRE_CIS: Attagene CIS-FACTORIAL HepG2 Assay for human Interferon Regulatory Factor 1 (IRF1) binding to an Interferon-Stimulated Response Element (ISRE) (AID 2282948). The conditions noted are these: HepG2 ISRE cis-reporter (Attagene), mRNA transcription readout; actives raise or lower the signal. The method in brief:
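Multiplexed mRNA reporter readout in human liver HepG2 cells: cis-element-driven reporters transfected, compound added for 24 h, transcripts amplified, fluorescently labelled and sized by capillary electrophoresis; curve fitting bidirectional against DMSO.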

A short description of experiment [4]: ATG_M_32_CIS: Attagene CIS-FACTORIAL HepG2 Assay for M32 Transcription Factor (Internal Marker) (AID 2282949).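 Also: background control marker of the multiplexed CIS panel rather than a real target.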 The conditions noted are these: HepG2 Attagene cis-factorial M32 reporter, mRNA; actives raise or lower the signal. The essentials:
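Transient MRTU transfection of HepG2; 24 h compound treatment; TriZol RNA, oligo(dT) RT, reporter PCR, 6-FAM primer extension, HpaI cut, CE. Gain/loss of signal vs DMSO.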

A short description of experiment [5]: ATG_M_06_CIS: Attagene CIS-FACTORIAL HepG2 Assay for M06 Transcription Factor (Internal Marker) (AID 2282950). The conditions noted are these: HepG2 Attagene CIS-FACTORIAL M06 internal marker reporter; actives raise or lower the signal. The essentials:
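Terse: HepG2, transient MRTU transfection (FuGene 6), 24 h dosing; total RNA, oligo(dT) RT, PCR, FAM label, HpaI cut, capillary electrophoresis; bidirectional fit vs DMSO baseline; background-control endpoint.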

In experiment [6] the target is Hypoxia-inducible factor 1-alpha (Homo sapiens) (UniProt Q16665). The experiment is described as follows: ATG_HIF1a_CIS: Attagene CIS-FACTORIAL HepG2 Assay for human Hypoxia Inducible Factor 1 (HIF1A) (AID 2282951). The settings on record: HepG2 Attagene cis-factorial HIF1a reporter transcription; actives raise or lower the signal. The method in brief: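 Dosed 24 h, transfected HepG2 cells yielded total RNA whose reporter transcripts were RT-PCR-amplified and sized by capillary electrophoresis using fluorescent labelling; DMSO defined baseline, with gain and loss of signal both fitted.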
Chain of Hypoxia-inducible factor 1-alpha (Homo sapiens) (Q16665 whole entry, looked up): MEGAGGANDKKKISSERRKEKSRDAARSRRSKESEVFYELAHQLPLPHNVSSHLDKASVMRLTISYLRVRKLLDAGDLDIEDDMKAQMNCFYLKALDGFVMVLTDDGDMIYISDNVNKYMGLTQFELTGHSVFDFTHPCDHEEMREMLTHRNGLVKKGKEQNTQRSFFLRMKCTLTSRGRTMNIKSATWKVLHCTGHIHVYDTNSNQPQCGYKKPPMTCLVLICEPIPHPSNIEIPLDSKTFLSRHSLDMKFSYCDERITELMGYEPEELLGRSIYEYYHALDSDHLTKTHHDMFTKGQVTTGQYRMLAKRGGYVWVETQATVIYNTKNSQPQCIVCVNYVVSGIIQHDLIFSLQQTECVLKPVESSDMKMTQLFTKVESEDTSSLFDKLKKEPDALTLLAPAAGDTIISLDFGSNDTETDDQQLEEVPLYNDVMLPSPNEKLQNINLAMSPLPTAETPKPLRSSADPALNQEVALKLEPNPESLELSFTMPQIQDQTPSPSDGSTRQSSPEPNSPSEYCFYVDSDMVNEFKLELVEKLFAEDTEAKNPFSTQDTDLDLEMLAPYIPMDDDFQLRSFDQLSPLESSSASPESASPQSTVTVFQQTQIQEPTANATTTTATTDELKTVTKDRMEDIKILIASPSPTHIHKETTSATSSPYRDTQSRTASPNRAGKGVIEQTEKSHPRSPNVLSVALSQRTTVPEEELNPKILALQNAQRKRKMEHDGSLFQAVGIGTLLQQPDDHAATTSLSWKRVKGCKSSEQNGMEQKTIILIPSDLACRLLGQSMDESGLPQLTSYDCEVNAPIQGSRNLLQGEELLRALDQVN

The target in experiment [7] is Hepatocyte nuclear factor 6 (Homo sapiens) (UniProt Q9UBC0). The experiment is described as follows: ATG_HNF6_CIS: Attagene CIS-FACTORIAL HepG2 Assay for human Hepatocyte Nuclear Factor 6 (HNF6) (AID 2282952). The conditions noted are these: HepG2 Attagene cis-factorial HNF6 reporter transcription; actives raise or lower the signal. The essentials: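 Endogenous factor activity read in transiently transfected HepG2 via promoter-regulated reporter transcripts. RNA harvested 24 h post-dosing, reverse-transcribed, PCR-amplified, FAM-labelled, HpaI-digested and resolved by capillary electrophoresis; fitted in both directions against DMSO.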
Chain of Hepatocyte nuclear factor 6 (Homo sapiens) (Q9UBC0 whole entry, looked up): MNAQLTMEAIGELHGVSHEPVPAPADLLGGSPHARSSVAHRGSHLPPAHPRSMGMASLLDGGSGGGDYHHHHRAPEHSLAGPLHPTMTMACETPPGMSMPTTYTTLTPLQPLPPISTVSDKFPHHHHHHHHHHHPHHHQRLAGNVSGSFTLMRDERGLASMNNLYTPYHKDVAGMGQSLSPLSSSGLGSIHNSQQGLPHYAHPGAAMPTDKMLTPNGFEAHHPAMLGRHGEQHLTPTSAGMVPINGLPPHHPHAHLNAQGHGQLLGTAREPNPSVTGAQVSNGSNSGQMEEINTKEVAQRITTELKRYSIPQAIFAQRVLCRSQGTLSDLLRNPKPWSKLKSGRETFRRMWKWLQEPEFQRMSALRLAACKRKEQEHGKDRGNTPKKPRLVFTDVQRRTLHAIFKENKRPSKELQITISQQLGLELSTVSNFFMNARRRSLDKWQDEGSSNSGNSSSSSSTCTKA

Experiment [8] addresses Heat shock factor protein 1 (Homo sapiens) (UniProt Q00613). The experiment can be described thus: ATG_HSE_CIS: Attagene CIS-FACTORIAL HepG2 Assay for human Heat Shock Transcription Factor 1 (HSE) (AID 2282953). The conditions noted are these: HepG2 HSE cis-reporter, Attagene RNA transcription; actives raise or lower the signal. The essentials: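 Read-out: fluorescence of reporter-specific RT-PCR fragments separated by capillary electrophoresis. HepG2 carrying transfected cis-element reporter units; 24 h dosing; activity fitted in both directions relative to DMSO baseline.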

Experiment [9] in a line: ATG_MRE_CIS: Attagene CIS-FACTORIAL HepG2 Assay for human Metal Responsive Element (MRE) (AID 2282954). The conditions noted are these: HepG2 MRE cis-reporter transcription, Attagene multiplex; actives raise or lower the signal. The method in brief:
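Multiplexed cis-reporter assay in human HepG2 liver cells, 24 h incubation with test chemical. Reporter transcripts measured by RT-PCR and capillary electrophoresis; values from bidirectional curve fitting versus DMSO.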

A short description of experiment [10]: ATG_PBREM_CIS: Attagene CIS-FACTORIAL HepG2 Assay for human Phenobarbital-responsive Enhancer Module (PBREM) (AID 2282955). The settings on record: HepG2 PBREM cis-reporter, Attagene multiplexed transcription; actives raise or lower the signal. The method in brief: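 Transfected liver-derived HepG2 cells exposed 24 h; PBREM reporter transcript quantified via RT-PCR and capillary electrophoresis, with activity in either direction referenced to DMSO.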

Experiment [11] can be described thus: ATG_PXRE_CIS: Attagene CIS-FACTORIAL HepG2 Assay for human Pregnane X Receptor Element (PXRE) (AID 2282957). The conditions noted are these: HepG2 Attagene CIS-FACTORIAL PXRE reporter, mRNA; actives raise or lower the signal. The essentials:
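Reporter transcripts under endogenous PXR-responsive cis-regulation quantified from total RNA of transfected HepG2 cells 24 h post-dosing, via RT-PCR with fluorescent primer extension and capillary electrophoresis. Gain or loss of signal fitted against DMSO baseline.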

Experiment [12] in a line: ATG_PPRE_CIS: Attagene CIS-FACTORIAL HepG2 Assay for human Peroxisome Proliferator-activated Response Element (PPRE) (AID 2282958). The settings on record: HepG2 PPRE cis-element reporter, Attagene transcription factor profiling; actives raise or lower the signal. The method in brief: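 Measured endpoint: PPRE-controlled reporter mRNA, detected by RT-PCR and capillary electrophoresis fluorescence, from transiently transfected HepG2 cells 24 h after dosing. Curves fitted in both directions using DMSO baseline.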

The nature of experiment [13]: ATG_RORE_CIS: Attagene CIS-FACTORIAL HepG2 Assay for human RAR-related Orphan Receptor Element (RORE) (AID 2282959). The conditions noted are these: HepG2 Attagene cis-factorial RORE reporter, mRNA; actives raise or lower the signal. The essentials: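 Transiently transfected HepG2 reporter cells were treated 24 h. Reporter transcripts were detected by RT-PCR and capillary electrophoresis, with bidirectional fitting against DMSO.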

The nature of experiment [14]: ATG_Sox_CIS: Attagene CIS-FACTORIAL HepG2 Assay for human SRY-box transcription factor (SOX) (AID 2282960). The conditions noted are these: HepG2 Attagene cis-factorial SOX reporter, mRNA; actives raise or lower the signal. The method in brief: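 Gain- or loss-of-signal endpoint, fitted bidirectionally with DMSO as negative control. Based on reporter mRNA from transfected HepG2 cells harvested 24 h post-treatment and quantified via RT-PCR and capillary electrophoresis.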

The target of experiment [15] is Transcription factor Sp1 (Homo sapiens) (UniProt P08047). The experiment is described as follows: ATG_Sp1_CIS: Attagene CIS-FACTORIAL HepG2 Assay for human Specificity Protein 1 (Sp1) (AID 2282961). The conditions noted are these: HepG2 Sp1 cis-reporter transcription, actives raise or lower the signal. The essentials: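 Endpoint reflects endogenous Sp1 transcriptional activity, not an exogenous fusion protein: HepG2 cells with transfected cis-regulated reporters, 24 h dosing, RT-PCR/capillary electrophoresis mRNA read-out, DMSO-normalised bidirectional fit.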
Chain of Transcription factor Sp1 (Homo sapiens) (P08047 whole entry, looked up, the tested form may be a part): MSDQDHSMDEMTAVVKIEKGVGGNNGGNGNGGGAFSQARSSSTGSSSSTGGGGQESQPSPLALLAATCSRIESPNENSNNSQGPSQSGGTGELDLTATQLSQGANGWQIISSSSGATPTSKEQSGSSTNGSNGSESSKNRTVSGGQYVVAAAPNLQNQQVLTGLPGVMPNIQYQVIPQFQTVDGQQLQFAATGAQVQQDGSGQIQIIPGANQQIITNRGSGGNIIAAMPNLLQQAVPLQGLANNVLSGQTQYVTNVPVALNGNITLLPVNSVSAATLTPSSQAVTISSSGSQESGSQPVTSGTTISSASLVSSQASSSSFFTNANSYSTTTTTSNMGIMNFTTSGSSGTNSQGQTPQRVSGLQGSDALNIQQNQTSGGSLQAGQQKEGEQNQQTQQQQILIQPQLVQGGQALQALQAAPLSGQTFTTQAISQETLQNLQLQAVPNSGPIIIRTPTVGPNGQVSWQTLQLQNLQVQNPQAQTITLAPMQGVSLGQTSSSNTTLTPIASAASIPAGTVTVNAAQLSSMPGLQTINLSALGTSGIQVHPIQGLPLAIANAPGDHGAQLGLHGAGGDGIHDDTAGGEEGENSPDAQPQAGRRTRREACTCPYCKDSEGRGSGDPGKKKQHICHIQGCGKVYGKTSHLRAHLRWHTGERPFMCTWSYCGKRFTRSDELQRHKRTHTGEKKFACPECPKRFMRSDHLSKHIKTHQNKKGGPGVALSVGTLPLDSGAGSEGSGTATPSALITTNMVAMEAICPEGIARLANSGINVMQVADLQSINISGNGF

Experiment [16] is described as follows: ATG_SREBP_CIS: Attagene CIS-FACTORIAL HepG2 Assay for human Sterol Regulatory Element Binding (SREBP) (AID 2282962). The conditions noted are these: HepG2 Attagene cis-factorial SREBP reporter, mRNA; actives raise or lower the signal. The method in brief:
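Endogenous factor activity is measured in HepG2 through multiplexed reporter units under cis-element control. Following a 24 h incubation, reporter transcripts are reverse-transcribed, PCR-amplified and sized by capillary electrophoresis; activity is fitted in both directions relative to DMSO.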

Experiment [17] is described as follows: ATG_TA_CIS: Attagene CIS-FACTORIAL HepG2 Assay for human TA Basal Promoter (AID 2282964). The conditions noted are these: HepG2 Attagene CIS-factorial TA basal promoter reporter; actives raise or lower the signal. The essentials: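 Transfected HepG2, 24 h compound exposure; RNA → RT-PCR → FAM primer extension → HpaI cut → CE fluorescence. Gain/loss-of-signal fitted against DMSO negative control. Background-control readout.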

Experiment [18] can be described thus: ATG_TCF_b_cat_CIS: Attagene CIS-FACTORIAL HepG2 Assay for human T-Cell-Factor with beta-catenin (TCF/b-cat) (AID 2282965). The conditions noted are these: HepG2 TCF/beta-catenin cis-reporter transcription, actives raise or lower the signal. The essentials: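 Endogenous transcription factor activity is captured through cis-promoter reporter constructs transiently introduced into human HepG2 liver cells. Induced reporter mRNA is measured after 24 h and fitted bidirectionally relative to DMSO.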

For experiment [19], the target named is Paired box protein Pax-6 (Homo sapiens) (UniProt P26367). The experiment can be described thus: ATG_Pax6_CIS: Attagene CIS-FACTORIAL HepG2 Assay for human Paired Box 6 (PAX6) (AID 2282956). The settings on record: HepG2 CIS-FACTORIAL PAX6 reporter transcription, RNA readout; actives raise or lower the signal. The method in brief:
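Fluorescent RT-PCR products separated by capillary electrophoresis report PAX6-linked promoter mRNA in HepG2 cells 24 h post-dose. Curves fitted bidirectionally, DMSO as negative control.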

Calls of active or inactive are those of the source. The calls were made as follows: active = hit-call score of the fitted dose curve at least 0.9, where 1 is the maximum; inactive = score below 0.9.

The term AC50 denotes the midpoint of the concentration-response curve, whichever way the signal moves.

Chain of Heat shock factor protein 1 (Homo sapiens) (Q00613 whole entry, looked up, the tested form may be a part): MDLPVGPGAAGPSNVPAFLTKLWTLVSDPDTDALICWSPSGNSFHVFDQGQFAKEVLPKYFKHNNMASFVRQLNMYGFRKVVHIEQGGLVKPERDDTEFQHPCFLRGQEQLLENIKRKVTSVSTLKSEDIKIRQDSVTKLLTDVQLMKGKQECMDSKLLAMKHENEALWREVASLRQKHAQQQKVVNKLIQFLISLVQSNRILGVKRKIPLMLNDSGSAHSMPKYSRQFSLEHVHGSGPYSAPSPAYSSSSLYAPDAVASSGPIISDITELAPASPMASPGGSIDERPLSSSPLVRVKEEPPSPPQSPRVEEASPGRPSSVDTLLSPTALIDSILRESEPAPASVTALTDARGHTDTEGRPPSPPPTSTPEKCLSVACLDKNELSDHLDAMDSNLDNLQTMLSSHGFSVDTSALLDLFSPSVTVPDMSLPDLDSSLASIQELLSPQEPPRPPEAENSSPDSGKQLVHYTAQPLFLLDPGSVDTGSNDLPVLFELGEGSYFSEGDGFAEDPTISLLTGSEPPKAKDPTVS
Chain of Bile acid receptor (Homo sapiens) (Q96RI1 whole entry, looked up): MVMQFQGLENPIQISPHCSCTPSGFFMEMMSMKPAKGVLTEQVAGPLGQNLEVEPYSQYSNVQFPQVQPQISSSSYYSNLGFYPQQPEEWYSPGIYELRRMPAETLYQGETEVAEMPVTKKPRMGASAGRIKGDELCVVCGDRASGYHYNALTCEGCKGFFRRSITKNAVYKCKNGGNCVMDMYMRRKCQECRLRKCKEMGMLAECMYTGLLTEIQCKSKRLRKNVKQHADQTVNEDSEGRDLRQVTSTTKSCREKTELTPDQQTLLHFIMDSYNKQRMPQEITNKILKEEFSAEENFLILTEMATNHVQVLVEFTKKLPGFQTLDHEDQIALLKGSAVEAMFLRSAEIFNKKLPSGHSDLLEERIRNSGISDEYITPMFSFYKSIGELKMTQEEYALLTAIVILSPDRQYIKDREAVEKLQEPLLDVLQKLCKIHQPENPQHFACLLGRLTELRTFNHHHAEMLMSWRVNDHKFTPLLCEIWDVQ
Chain of Paired box protein Pax-6 (Homo sapiens) (P26367 whole entry, looked up): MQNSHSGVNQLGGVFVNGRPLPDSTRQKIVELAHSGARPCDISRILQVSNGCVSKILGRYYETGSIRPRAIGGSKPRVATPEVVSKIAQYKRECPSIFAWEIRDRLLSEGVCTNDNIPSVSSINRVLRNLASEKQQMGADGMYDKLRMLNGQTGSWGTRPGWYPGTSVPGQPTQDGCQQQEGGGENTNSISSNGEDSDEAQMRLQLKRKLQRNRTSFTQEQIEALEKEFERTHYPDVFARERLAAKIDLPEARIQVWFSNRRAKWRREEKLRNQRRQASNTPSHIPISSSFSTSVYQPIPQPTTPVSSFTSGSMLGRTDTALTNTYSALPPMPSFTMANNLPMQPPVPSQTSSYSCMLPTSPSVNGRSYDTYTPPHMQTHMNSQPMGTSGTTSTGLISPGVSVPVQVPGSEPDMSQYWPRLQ

For the molecule `Nc1ccc(Cc2ccc(N)cc2)cc1`, the call in experiment [1], in experiment [2], in experiment [3], in experiment [4], in [5] and in experiment [6] was inactive. Moreover, the call in experiment [7], in experiment [8], in [9], in [10], in experiment [11] and in experiment [12] was inactive. Besides, the call in experiment [13], in [14], in experiment [15], in experiment [16], in experiment [17] and in [18] was inactive.
For the molecule `Clc1ccc(C(c2ccc(Cl)cc2)C(Cl)(Cl)Cl)cc1`, the outcome in [1], in experiment [2], in experiment [4], in [5], in experiment [6] and in experiment [7] was inactive. Moreover, the molecule was classed as inactive in experiment [8], in experiment [12], in [13], in experiment [14], in experiment [16] and in experiment [17]. Besides, the result in [18] was inactive. Moreover, the AC50 was 62.2 µM (active) in experiment [3], 100 µM (active) in experiment [9], 4.13 µM (active) in experiment [11] and 100 µM (active) in [15].
`COC(=O)c1ccccc1N`: the result in experiment [2], in experiment [3], in [4], in experiment [5], in experiment [6] and in experiment [7] was inactive. In addition, the call in experiment [8], in experiment [9], in [10], in experiment [19], in [12] and in [13] was inactive. Further, the molecule was called inactive in experiment [14], in experiment [15], in experiment [16], in experiment [17] and in experiment [18]. Further, the half-maximal activity concentration (AC50) in [11] is 100 µM (active).
